Active and inactive are the calls of the source. Cut-off read from the data, not from the text of the source: active = fold change mostly below about -2 (no sharp cut-off); inactive = mostly above about -1.8.
assay: TERT promoter activity modulators, primary screen, cell-based, luciferase reporter, human (AID 1259240); details: A2780 TERT promoter luciferase reporter, 16 h; at 20 µM, fold versus average of vehicle-only wells

Fold change, inactive:
Cc1ccc(C2CC(=O)Nc3cc4c(cc32)OCCO4)cc1Br (centres undefined) -1.14
Cc1c(NC(=O)C2CC(c3ccc(F)cc3)=NO2)c(=O)n(-c2ccccc2)n1C (centres undefined) 1.46
Cc1nc(SCC(=O)NCC2CCCO2)c2c(=O)n(C)c(=O)n(C)c2n1 (centres undefined) 1.01
CCOC(=O)CSc1nc(SCC(=O)OCC)c2c3c([nH]c2n1)CCCC3 1.35
CCCSc1nnc2c3ccccc3n(CC)c2n1 -1.73
CC1(C)NC(=O)N(CC(O)COc2ccccc2)C1=O (centres undefined) -1.3
COc1cc(/C=C2\SC(N3CCN(CCO)CC3)=NC2=O)ccc1O 1.07
Cn1c2ccccc2c2c(C(=O)Nc3ccccc3F)cn(C3CCCC3)c(=O)c21 -1.15
Cc1cc2c(c(=O)[nH]1)C(=O)O/C2=C\c1cc([N+](=O)[O-])ccc1O -1.57
Cn1nc(-c2ccc(C(=O)N3CCCC3)cc2)c2ccccc2c1=O 1.06
CCOC(=O)N1CCC(Nc2c(NC3CCC(C)CC3)c(=O)c2=O)CC1 (centres undefined) 1.1
Cc1cccc(-c2c3c(=O)n(C)c(=O)n(C)c3c3c(C)nc4ccccc4n23)c1 1.21
O=C(CN1C(=O)COc2ccc(S(=O)(=O)N3CCOCC3)cc21)N1CCC2(CC1)OCCO2 1.48
Cc1ccc2c(C)nc(NC3=NCN(CCN4CCOCC4)CN3)nc2c1 1.05
c1nc(N2CCOCC2)c2sc3nc(N4CCOCC4)c4c(c3c2n1)CCCC4 -1.09
COc1cc(NC(=O)C2CCCN(S(=O)(=O)c3ccc4c(c3)oc(=O)n4C)C2)cc(OC)c1 (centres undefined) 1.09
CCOC(=O)C1CCCN(c2c(OCC)c(=O)c2=O)C1 (centres undefined) 1.23
O=C(CSc1nnc2ccc3ccccc3n12)Nc1ccc2c(c1)OCCO2 1.3
COc1ccc2oc(=O)c(S(=O)(=O)c3ccc(C(C)C)cc3)cc2c1 1.21
O=C(NC1CCCC1)C1CCC(CNS(=O)(=O)c2cccc3nsnc23)CC1 (centres undefined) -1.64
CCOC(=O)Cc1csc(NC(=O)Nc2cccs2)n1 1.33
O=C(Nc1ccc2nc3n(c(=O)c2c1)CCCCC3)C(=O)NC1CCCCC1 -1.44
Cc1cc(NC(=O)c2cc3c(s2)-c2ccccc2S(=O)(=O)C3)no1 1.14
Cc1cc(C)cc(NC2=C(N3CCOCC3)C(=O)c3ccccc3C2=O)c1 -1.02
Cc1[nH]nc2c1C(c1ccccc1F)NC2=O (centres undefined) -1.71
CC(C)C(NS(=O)(=O)c1cccc2nsnc12)C(=O)N1CCCCC1 (centres undefined) 1.43
Cc1c(NC(=O)c2ncn[nH]2)c(=O)n(-c2ccccc2)n1C -1.33
CC1CCN(C(=O)Cn2cc(/C=C3/C(=O)Nc4ccccc43)c3ccccc32)CC1 1.13
CCOC(=O)C1CCN(c2c(N(C)C3CCCCC3)c(=O)c2=O)CC1 1.32
CC(C)c1ccc(NC(=O)Nc2ccc3snnc3c2)cc1 -1.62
CC(=O)Oc1ccccc1-c1nc2s/c(=C\c3cccc(Br)c3)c(=O)n2n1 1.36

Fold change, active:
CCc1cccc(Nc2nc3ccccc3n3cnnc23)c1 -4.16
CCc1ccc(CNc2ccc3c(c2)ncn3C(C)C)cc1 -2.78
Cc1nc2cc(-c3cccc(F)c3)nn2c(C)c1CCC(=O)N1CCc2ccccc21 -2.84
CC(=O)c1ccc2c(c1)c1ccccc1n2C -3.04
O=C(NC1(C(F)(F)F)NC(=O)N(Cc2ccco2)C1=O)c1ccncc1 (centres undefined) -2.35
NC(=O)c1ccccc1NC(=O)c1cc(-c2ccc(Br)s2)nc2ccccc12 -2.57

outcome, inactive:
Cc1ccc(N2CC(O)=C(c3nc4ccccc4c(=O)[nH]3)C2=N)cc1C

outcome, active:
CC(C)Cc1nnc(NC(=O)CSc2nc(N)cc(=O)[nH]2)s1
